Reference: PubChem BioAssay (NCI)
The panel holds about 83,000 compounds, 20% with a hit somewhere; the sample as a whole holds those more often.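 Interpretation: 100, growth as untreated; towards 0, rising growth inhibition; 0, no net growth; 0 to -100, cell death. Compounds scoring below 10 were considered active.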 Active and inactive are the calls of the source.

Assays:
Experiment in all cases: NCI-60 one-dose screen, 48 h (100 = growth as untreated, 0 = no growth, -100 = all killed)
Conditions in all cases: 10 µM unless noted
[1] = tested on: RPMI-8226 leukemia
[2] = tested on: OVCAR-8 ovarian
[3] = tested on: OVCAR-5 ovarian
[4] = tested on: OVCAR-4 ovarian
[5] = tested on: SK-OV-3 ovarian
[6] = tested on: OVCAR-3 ovarian
[7] = tested on: HS 578T breast
[8] = tested on: NCI/ADR-RES ovarian
[9] = tested on: IGROV1 ovarian

Measured: growth

O=C(/C=C/c1c(Cl)nc2sccn12)c1ccc(F)c(F)c1
inactive: [1] 55.6% | [2] 92.7% | [3] 76.2% | [4] 79.4% | [5] 71.3% | [6] 81.7% | [7] 73.3% | [8] 85.6%

C[C@H]1[C@H]2[C@H]3CC[C@@H]4[C@@]5(C)C/C(=C/c6cccnc6)C(=O)C(C)(C)[C@@H]5CC[C@@]4(C)[C@]3(C)CC[C@]23CO[C@]1(C)[C@@H](C(=O)/C=C\c1cccnc1)C3
inactive: [4] 18.6% | [7] 11.2%
active: [1] 5.06% | [2] -13.6% | [3] -4% | [9] 1.25% | [6] -43.7% | [8] 2.97%

C=C(C)[C@@H]1CC=C2c3sc(-c4ccc(C)cc4)nc3C[C@@H](C)[C@]2(C)C1
inactive: [1] 109% | [2] 99.3% | [3] 101% | [4] 98.2% | [5] 97.5% | [6] 104% | [7] 100% | [8] 106%

OC(c1cccc(-n2ccc(C(F)(F)F)n2)c1)c1cnccc1NC1CCCCCC1 (stereo not drawn)
inactive: [3] 15.2% | [4] 40.8% | [9] 38.5% | [6] 52.4% | [7] 49.8% | [8] 30%
active: [1] -33.4% | [2] 6.25%

Cc1ccc2nc(C)c(-c3nnc(SCc4ccc(C#N)cc4)o3)n2c1
inactive: [1] 93.6% | [2] 108% | [3] 107% | [4] 95.8% | [9] 89.5% | [7] 93.2% | [8] 90.6%

COc1cc(C2NC(=O)c3ccccc3N2)ccc1OCCCCCOc1c(OC)cc(C2=NOC(c3cc(OC)c(OC)c(OC)c3)C2)cc1OC (stereo not drawn)
inactive: [2] 88.2% | [3] 103% | [4] 28.8% | [9] 15.2% | [6] 78.6% | [7] 102% | [8] 65%
active: [1] -22.2%

N#Cc1c2c(nn(-c3ccccc3)c1=O)C(O)=C([N+](=O)[O-])C(c1ccccc1)C2 (stereo not drawn)
active: [1] -6.06%
inactive: [2] 81.6% | [3] 110% | [4] 73.8% | [9] 50.6% | [6] 76.4% | [7] 91% | [8] 93.5%

COc1ccc2c(c1)O/C(=C\c1cccc(OCC(=O)Nc3nc4ccccc4s3)c1)C2=O
active: [2] 5.46% | [8] -60.1%
inactive: [1] 53.4% | [3] 95.7% | [4] 81.7% | [5] 99.1% | [6] 88.6% | [7] 93.8%

C(=N\Nc1ncc(-c2cc3cc4c(cc3o2)OCO4)s1)/c1ccco1
inactive: [1] 30.9% | [2] 23.7% | [3] 58% | [4] 32.5% | [9] 30.2% | [7] 70.6% | [8] 34.7%
active: [6] 8.65%

CNC(=O)CCN1CCN(CC/C=C2\c3ccccc3Sc3ccc(Cl)cc32)CC1
inactive: [1] 70.1% | [2] 88.5% | [3] 96.3% | [4] 105% | [5] 122% | [6] 57.8% | [7] 65.4% | [8] 98.3%

COc1cc(/C=C2\C(=O)ON=C2C)cc(OC)c1OC
inactive: [1] 95.9% | [2] 99.7% | [3] 99.3% | [4] 104% | [9] 101% | [6] 101% | [7] 92% | [8] 100%

COC(=O)c1ccc(CSc2nnc(-c3c(C)nc4ccc(C)cn34)o2)cc1
inactive: [1] 88.4% | [2] 103% | [3] 106% | [4] 94% | [9] 109% | [6] 119% | [7] 105% | [8] 89.7%

NC(=S)N/N=C/Cc1ccccc1
inactive: [1] 88.3% | [2] 84.3% | [3] 120% | [4] 65.5% | [9] 79% | [6] 109% | [7] 103% | [8] 83.7%

CCOC(CN=Cc1cc(C)c2[nH]c3ccccc3c2c1C)OCC
inactive: [1] 88.7% | [2] 94.7% | [3] 83.4% | [4] 97.8% | [9] 102% | [6] 104% | [7] 123% | [8] 101%

Cc1ccc(Nc2ccc(Nc3ccc(C)cc3)c3c2C(=O)c2cccc(O)c2C3=O)cc1
inactive: [1] 88.7% | [2] 97.8% | [3] 82.1% | [4] 105% | [6] 121% | [7] 99% | [8] 99.8%
active: [9] -12.9%

Cc1ccc(-n2nc3c(c(C#N)c2=O)CC(c2ccccc2Cl)C([N+](=O)[O-])=C3O)cc1 (stereo not drawn)
inactive: [1] 83.2% | [2] 102% | [3] 108% | [4] 90.4% | [9] 90% | [6] 103% | [7] 94.7% | [8] 98.2%

Nc1ccc2c(c1)c(N)nn2C(=O)Nc1ccc(Cc2ccccc2)cc1
inactive: [1] 28.2% | [2] 83.5% | [3] 67.2% | [4] 56.2% | [9] 83.4% | [6] 70.1% | [7] 101% | [8] 78%

COc1cccc(-c2nc3sccn3c2/C=C/C(=O)c2ccc(C(F)(F)F)cc2)c1
inactive: [1] 46.5% | [2] 81.1% | [3] 92.5% | [5] 77.3% | [9] 92.8% | [6] 78.9% | [7] 80% | [8] 89.8%

Cc1ccc2c(c1)Sc1c(ccc3ccccc13)N2
inactive: [1] 50.4% | [2] 72.3% | [3] 109% | [5] 73.1% | [9] 42.3% | [6] 70.8% | [7] 66.4% | [8] 57.3%

C[C@@H]1N=C(c2ccc3ccccc3n2)Nc2nc3ccccn3c2C1=O
inactive: [1] 93.8% | [2] 101% | [3] 106% | [4] 89.5% | [9] 66.3% | [6] 109% | [7] 97.7% | [8] 93.6%

c1ccc(-c2nc([P+](c3ccccc3)(c3ccccc3)c3ccccc3)c(N3CCOCC3)o2)cc1
inactive: [3] 11.1% | [4] 11.4% | [9] 16.7% | [6] 11% | [7] 24.9% | [8] 92.8%
active: [1] -28.5% | [2] 1.55%

COc1ccc(C(=O)Nn2c(NCC(=O)N3c4ccccc4Sc4ccccc43)nnc2-c2ccc(O)cc2)cc1
inactive: [1] 105% | [2] 101% | [3] 89.3% | [4] 120% | [9] 110% | [6] 121% | [7] 106% | [8] 97.8%

COc1cc(C2CC(=O)Nc3c2c(C)nn3-c2nc3ccccc3[nH]2)cc2c1OCC(=O)N2 (stereo not drawn)
inactive: [1] 74.1% | [2] 34.9% | [3] 101% | [4] 73.2% | [9] 60.4% | [6] 13.6% | [7] 26.7% | [8] 93.2%

Cc1ccc(Cl)cc1NC(=O)c1cc2ccccc2cc1O
active: [1] -58.2% | [2] 7.85% | [3] -5.91% | [4] 3.71% | [9] -5.94% | [7] -21% | [8] -27.9%

CCOC(=O)C/C(C)=N\NC(=O)c1ccncc1
inactive: [1] 90% | [2] 99.2% | [3] 98.3% | [4] 98.2% | [5] 101% | [7] 115% | [8] 98%

CCCCNC(=O)Oc1ccc2c(=O)c3sc4c(=O)c5ccccc5c(=O)c4c3c(=O)c2c1
active: [1] -41.9% | [2] -20.4% | [3] -73.6% | [4] -95.4% | [9] -25.6% | [6] -69.5% | [7] 2.8% | [8] -19.3%

Cc1nc2ccccc2c(/C=C/c2ccc(Cl)cc2)c1C(=O)/C=C/c1ccc(F)cc1
inactive: [2] 12.8% | [5] 61.9%
active: [1] -25.1% | [3] -19.7% | [9] -5.53% | [6] -19.2% | [7] 8.46% | [8] -0.868%

COC(=O)c1c2c(c(C)[n+]([O-])c1C)C(=O)C(NCc1ccc(F)c(Cl)c1)=CC2=O
inactive: [1] 20.6% | [3] 38.2% | [5] 87.2% | [7] 68%
active: [2] -14.5% | [9] 3.18% | [6] -21.3% | [8] 0.134%

CS(=O)(=O)c1ccc(Nc2nc(N[C@H]3CCCC[C@H]3N)nc3cc[nH]c(=O)c23)cc1
inactive: [2] 13.6% | [5] 32.8% | [7] 22.2% | [8] 102%
active: [3] -6.49% | [4] -3.9% | [9] 1.3% | [6] -45.2%

COc1ccc(OC)c2c1[nH]c(=O)c1c3ncccc3cn21
inactive: [1] 30.1% | [5] 38.9% | [9] 28% | [6] 46.8% | [7] 69.2% | [8] 13.8%

COc1ccc(C2CC(c3cccc(OC)c3)=NN2C(=O)c2cc(OC)c(OC)c(OC)c2)cc1 (stereo not drawn)
inactive: [1] 15% | [2] 43.9% | [3] 44.5% | [5] 33.7% | [9] 27.9%
active: [6] -55.7% | [7] -13.5% | [8] -30.4%
